# Several values for one entry are separate records, joined by “and”; a condition that tells them apart may be missing. Identical values can stand only once. About 280 (8.5%) of roughly 3,300 compounds were called active. The list comes from a sample in which actives are over-represented; it also holds similar structures and randomly drawn compounds. A number with no mark means an inactive call.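 The calls were made as follows: active = mean growth inhibition over the two runs of 50% or more; inactive = mean growth inhibition under 50%.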
# Test: A549 NSCLC cell proliferation inhibitors – ATP luminescence, human non-small cell lung line, primary screen (AID 371);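 also: compound exposure lasted 72 h before the ATP read; 0% = untreated cell signal and 100% = no luminescence left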
# Details: at 10 µM, hits give high values
row,Structure (SMILES),growth inhibition
1,COc1ccccc1-c1nn2c(-c3ccco3)nnc2s1,21.8%
2,CCOC(=O)N1CCN(C(=O)c2cn(CC)c3cc(N4CCN(C)CC4)c(F)cc3c2=O)CC1,0.65%
3,COc1ccc(C2C(C#N)=C(SC)NC3=C2C(=O)CC(C)(C)C3)cc1 (centres undefined),11.2%
4,Cc1nc2sccn2c(=O)c1CCN1CCC(=C(c2ccc(F)cc2)c2ccc(F)cc2)CC1,92.5% (active)
5,CC(C)Cc1nc(N2CCCCC2)c(C#N)c2c1CCC2,20.9%
6,Cc1nc(-c2c(-c3ccc(O)cc3O)noc2C(F)(F)F)cs1,41.5%
7,CSC1=C(C#N)C(C)CC(=O)N1 (centres undefined),-1.22%
8,CCN(CC)C(=O)CSC1=C(C#N)C(c2ccco2)C(C(=O)OCCOC)=C(C)N1 (centres undefined),1.8%
9,CCN(CC)CC(=O)Nc1c(C)cccc1C,-1.4% and -6.03%
10,CCOC(=O)CCNc1n[nH]c(=O)[nH]c1=O,4.05%
11,Oc1c(C=NCc2ccncc2)sc2ccccc12,3.71%
12,C=CCOc1nc2c(c(=O)n(Cc3ccc(Cl)c(Cl)c3)c(=O)n2C)n1C,35.1%
13,CN(C)CCCN1c2ccccc2CCc2ccc(Cl)cc21,85.6% (active)
14,Cc1cc2c(c(=O)o1)C(Cc1ccccc1)C(C#N)=C(N)O2 (centres undefined),-0.57%
15,CCC(C(=O)OCCN(CC)CC)c1ccccc1 (centres undefined),5.51%
16,CCN(CC)c1ncc(C)c(=O)[nH]1,-0.05%
17,CCOc1cccc(-c2nnc3sc(-c4cc(OC)c(OC)c(OC)c4)nn23)c1,53.3% (active)
18,Cc1nnc(SCC(=O)N2CCOCC2)c2ccccc12,-4.15%
19,COc1ccccc1C1C(C#N)=C(N)Oc2cc(C)n(Cc3ccccn3)c(=O)c21 (centres undefined),-10.3%
20,CCOC(=O)C1=Nc2ccccc2C1=[N+]=[N-],61.3% (active)
21,Cc1[nH]nc2c1C(CCc1ccccc1)C(C#N)=C(N)O2 (centres undefined),0.1%
22,Cc1nc2sccn2c(=O)c1CCN1CCC(=C(c2ccccc2)c2ccc(F)cc2)CC1,88.3% (active)
23,CSc1nnc2n(C3CCCCC3)c(=O)c3c4c(sc3n12)CCCC4,6.35%
24,CCOC(=O)c1ccc(NCC(O)COc2ccccc2)cc1 (centres undefined),31.1%
25,CN(C)CC(O)COc1ccc(-c2ccc(C#N)cc2)cc1 (centres undefined),64.2% (active)
26,CC(NCCc1ccc(O)cc1)C(O)c1ccc(O)cc1 (centres undefined),1.42%
27,CC1(C)CNC(=O)c2sc(N3CCOCC3)nc2C1,21.1%
28,CCOc1cccc(-c2nnc3sc(COc4ccccc4)nn23)c1,3.57%
29,Cc1c(NC(=O)C(CC(=O)O)NCc2ccco2)c(=O)n(-c2ccccc2)n1C (centres undefined),5.55%
